T cruzi growth-1 = T. cruzi proliferation inhibition; T. cruzi beta-gal in NIH3T3, GalScreen luminescence, 90 h; inhibition, % at 8.34 µM; 77,000 compounds, 5.9% hits;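 active means mean inhibition above about 93%, with at least 55% of replicates each passing it, limit read from the data, passing the limit was not always enough; inconclusive means only one of those two conditions holds; inactive means neither condition holds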
Pf Dd2 growth = P. falciparum Dd2 growth inhibition; SYBR Green, 72 h; active compounds read low; 94,000 compounds, 2.3% hits; activity change, % at 10 µM; AID 1159554; in the data active means activity change below about -80%; inconclusive means no clear call, values can overlap the other calls
C diff growth = inhibitors of Clostridium difficile growth. Clostridium difficile clinical isolate growth, OD600, 24 h; active compounds read low. growth activity, negative = inhibition, % at 16 µg/mL (by protocol). 86,000 compounds, 0.25% hits;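 active means mean growth activity at or below -80% and every replicate also at or below -80%; inconclusive means mean at or below -80% but some replicate above -80%; inactive means mean growth activity above -80%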;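 further: 0% = DMSO wells and -100% = levofloxacin 16 µg/mL wells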
T cruzi growth-2 = blocks T. cruzi growth in NIH3T3 host cells; shares compounds with T cruzi growth-1; T. cruzi beta-gal in NIH3T3, GalScreen luminescence, 90 h; inhibition, % at 8.35 µM; 5,600 compounds, 72% hits; AID 651739;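 active means mean replicate inhibition above about 95% and at least 55% of replicates individually reaching it, limit read from the data; inconclusive means only one of the two criteria is met; inactive means neither criterion is met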
T cruzi growth-3 = Trypanosoma cruzi proliferation inhibition | shares compounds with T cruzi growth-1 | T. cruzi beta-gal in NIH3T3, GalScreen luminescence, 90 h | inhibition, % at 2.09 µM | 5,600 compounds, 21% hits | AID 651740;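 active means mean inhibition above about 95%, with at least 55% of replicates also reaching it, limit read from the data; inconclusive means meets just one of the two conditions; inactive means meets neither condition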;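 further: plate controls were neutral control median for no effect and positive control median for full effect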
3T3 cytotox = cytotoxicity in mouse NIH/3T3 fibroblasts | NIH/3T3 viability, CellTiter-Glo ATP luminescence, 90 h | shares compounds with T cruzi growth-1 | cytotoxicity (signal decrease), % at 8.35 µM | 5,600 compounds, 14% hits | AID 651742;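 active means mean signal decrease across replicates above about 35% based on untreated-well scatter, with enough replicates individually passing, limit read from the data; inconclusive means no rule stated though some were filed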;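 further: 0% = median of neutral control wells and 100% = median of positive control wells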
NIH3T3 tox 2 = kills mouse NIH/3T3 fibroblasts | shares compounds with T cruzi growth-1 | NIH/3T3 viability, CellTiter-Glo ATP luminescence, 90 h | 5,600 compounds, 56% hits | AID 651744 | inhibition, % at 24.9 µM;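 active means mean loss of cell viability signal at or above a set limit, and enough replicates individually reaching it; inconclusive means meets only the mean limit or only the replicate share; inactive means meets neither condition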;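 further: 0% = median of neutral control wells and 100% = median of positive control wells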
Active calls of the source: *; ? = inconclusive; · = not tested or not shown. Sampled rows, rich in hits. Any-hit rate of the full collection: about 6.8%.

SMILES | T cruzi growth-1 | Pf Dd2 growth | C diff growth | T cruzi growth-2 | T cruzi growth-3 | 3T3 cytotox | NIH3T3 tox 2
COc1cccc(C#Cc2ccc([C@H]3[C@H](CO)N4C(=O)CN(C(=O)Cc5cccnc5)C[C@@H]34)cc2)c1 | · | -38.8 | 5.0 | · | · | · | ·
Cc1ccc(S(=O)(=O)N(C)C[C@@H]2Oc3cc(C4=CCCC4)ccc3S(=O)(=O)N([C@H](C)CO)C[C@H]2C)cc1 | · | -72.9 | 0.5 | · | · | · | ·
C[C@H](CO)N1C[C@H](C)[C@H](CN(C)Cc2ccc(C(=O)O)cc2)Oc2c(NS(=O)(=O)c3cn(C)cn3)cccc2C1=O | ? | -2.0 | -7.8 | 75.6 | 4.5 | -3.4 | 4.8
CCCC#Cc1cnc2c(c1)C(=O)N([C@H](C)CO)C[C@H](C)[C@H](CN(C)S(=O)(=O)c1ccccc1)O2 | 46.3 | -53.9 | -3.1 | · | · | · | ·
C[C@H](CO)N1C[C@H](C)[C@H](CN(C)Cc2ccc3c(c2)OCO3)Oc2ccc(NS(=O)(=O)c3cn(C)cn3)cc2C1=O | -53.4 | 27.3 | · | · | · | · | ·
Cc1noc(C)c1NC(=O)Nc1ccc2c(c1)C(=O)N([C@@H](C)CO)C[C@@H](C)[C@@H](CN(C)Cc1ccc(C(=O)O)cc1)O2 | 32.8 | 9.6 | · | · | · | · | ·
COc1ccc(NC(=O)Nc2ccc3c(c2)C(=O)N([C@@H](C)CO)C[C@@H](C)[C@H](CN(C)Cc2ccc(C(F)(F)F)cc2)O3)cc1 | 111.2* | -11.4 | -1.0 | 103.7* | -7.1 | ? | 96.9*
COc1ccccc1-c1ccc2n(c1=O)C[C@@H]1[C@@H](CO)[C@H](C(=O)NC3CCC3)N(C(=O)C3CCC3)[C@H]21 | 46.8 | · | -2.6 | · | · | · | ·
C/C=C/c1cccc(-c2nc(C(=O)N3CCN(C)CC3)cc3c2[C@H](CCO)N(C(=O)NC(C)C)C3)c1 | · | -45.9 | 2.4 | · | · | · | ·
N#C[C@H]1[C@H](c2ccc(C#Cc3ccc(F)cc3)cc2)[C@H](CO)N1C(=O)Cc1ccncc1 | ? | -72.6 | -13.6 | 89.4 | 87.3 | -24.3 | ?
C[C@H]1CN([C@@H](C)CO)C(=O)c2cc(NC(=O)CCCCCC(=O)Nc3ccccc3N)ccc2O[C@@H]1CN(C)S(=O)(=O)c1ccccc1 | · | -38.8 | -5.9 | · | · | · | ·
C[C@H]1CN([C@@H](C)CO)C(=O)CCCn2cc(nn2)CO[C@H]1CN(C)C(=O)Nc1ccc(C(F)(F)F)cc1 | 8.4 | 14.6 | -0.2 | · | · | · | ·
C[C@@H]1CN([C@H](C)CO)C(=O)c2cc(NC(=O)Nc3ccc(F)cc3)ccc2O[C@H]1CN(C)Cc1ccc(C(=O)O)cc1 | 9.7 | -14.1 | -5.6 | · | · | · | ·
O=C(c1ccccc1F)N1CC(=O)N2[C@@H](CO)[C@H](c3ccc(-c4ccc(F)cc4)cc3)[C@@H]2C1 | · | -1.4 | 1.8 | · | · | · | ·
COc1ccc(CN(C)C[C@@H]2Oc3ccc(NS(=O)(=O)c4ccc(C)cc4)cc3C(=O)N([C@H](C)CO)C[C@@H]2C)cc1 | 44.5 | -18.3 | 2.6 | · | · | · | ·
CCC(=O)N1CCCCN2[C@H](CO)[C@H](c3ccc(/C=C/c4ccccc4)cc3)[C@@H]2C1 | 113.0* | 20.5 | -18.8 | 108.4* | 81.7 | 48.4* | 45.0*
C[C@H]1CN([C@@H](C)CO)C(=O)c2cccc(NC(=O)CCCCCC(=O)Nc3ccccc3N)c2O[C@@H]1CN(C)Cc1ccncc1 | · | -16.1 | -1.2 | · | · | · | ·
COc1ccc(NC(=O)Nc2ccc3c(c2)C(=O)N([C@H](C)CO)C[C@H](C)[C@@H](CN(C)CC2CCCCC2)OCCCC[C@@H](C)O3)cc1 | 92.7 | -69.3 | -4.2 | · | · | · | ·
C/C=C/c1ccc([C@@H]2[C@H](CO)N(C(C)=O)[C@H]2CNC(=O)c2ccccc2)cc1 | 35.9 | 22.5 | 11.8 | · | · | · | ·
O=S(=O)(c1ccc(F)cc1)N1CCCCN2[C@H](C1)[C@@H](c1ccc(-c3ccccc3F)cc1)[C@@H]2CO | 107.3* | 14.1 | -3.3 | 101.0* | 65.5 | 20.9 | 42.1*
CC(C)CC#Cc1ccc2c(c1)O[C@@H](CN(C)CC1CCOCC1)[C@@H](C)CN([C@H](C)CO)S2(=O)=O | 118.3* | -53.6 | 13.5 | 108.5* | 90.9 | 16.2 | 104.1*
C[C@@H]1CN([C@H](C)CO)C(=O)c2cc(NC(=O)Nc3ccc(F)cc3)ccc2O[C@@H](C)CCCCO[C@@H]1CN(C)C(=O)NC1CCCCC1 | 54.8 | -72.1 | 13.5 | · | · | · | ·
C[C@H]1CCCCO[C@@H](CN(C)C(=O)Nc2ccc(C(F)(F)F)cc2)[C@@H](C)CN([C@@H](C)CO)C(=O)c2cc(NC(=O)Nc3ccc(C(F)(F)F)cc3)ccc2O1 | 125.6* | 8.5 | 2.2 | 109.4* | 111.2* | -7.1 | 5.6
CC(=O)n1cc([C@H]2C=C(C(=O)N3CCCCCCC3)O[C@@H](OCCCCO)C2)c2ccccc21 | · | · | 5.6 | · | · | · | ·
C[C@@H]1CN([C@@H](C)CO)S(=O)(=O)c2ccc(C3=CCCCC3)cc2O[C@@H]1CN(C)C(=O)Cc1ccccc1 | 86.2 | 16.2 | 5.3 | · | · | · | ·
SMILES | T cruzi growth-1 | Pf Dd2 growth | C diff growth | T cruzi growth-2 | T cruzi growth-3 | 3T3 cytotox | NIH3T3 tox 2
COc1ccc2c3c(n(C)c2c1)[C@H](CO)NCC31CN(Cc2ccc(Cl)cc2)C1 | · | -9.0 | · | · | · | · | ·
CN(C)C(=O)c1cccc(-c2ccc3c(c2)[C@@H]2[C@@H](CCN2S(=O)(=O)c2ccccc2)[C@H](CO)N3)c1 | 112.3* | -10.6 | -2.3 | 97.4* | 80.4 | 22.7 | 23.2
OC[C@@H]1[C@H](c2ccc(-c3cccc(F)c3)cc2)[C@H]2CN(CCC(F)(F)F)CCCCN12 | 107.5* | -74.0 | 9.5 | 99.4* | 85.1 | 27.2 | 104.3*
COc1ccccc1-c1ccc2c(c1)[C@@H]1[C@@H](CCN1C(=O)C1CCOCC1)[C@H](CO)N2 | 97.1* | -23.2 | -7.7 | 101.8* | 72.3 | -23.3 | -30.0
O=C1CN(Cc2ccc(F)cc2)C[C@@H]2[C@@H](c3ccc(Br)cc3)[C@@H](CO)N12 | · | 38.5 | 6.1 | · | · | · | ·
O=C(c1ccccc1)N1CC[C@@H]2[C@@H](CO)Nc3ccc(C#Cc4ccccc4F)cc3[C@@H]21 | 101.5* | -53.3 | 90.8 | 106.1* | 70.9 | -5.0 | 95.8*
O=C(c1ccc(F)cc1)N1CC(=O)N2[C@@H](CO)[C@H](c3ccc(-c4cccnc4)cc3)[C@@H]2C1 | · | 11.6 | 4.2 | · | · | · | ·
C[C@H]1CCCCO[C@H](CN(C)C)[C@@H](C)CN([C@@H](C)CO)C(=O)c2cc(NC(=O)CCCCCC(=O)Nc3ccccc3N)ccc2O1 | 96.6* | 41.0 | -7.3 | 101.8* | 17.3 | 8.2 | 16.8
COc1ccc(S(=O)(=O)N(C)C[C@@H]2Oc3cc(C#CC4CCCC4)ccc3S(=O)(=O)N([C@@H](C)CO)C[C@H]2C)cc1 | 49.3 | -73.4 | 6.1 | · | · | · | ·
COc1ccc(S(=O)(=O)N(C)C[C@H]2OCCCC[C@@H](C)Oc3ccc(NS(=O)(=O)c4ccc(Cl)cc4)cc3C(=O)N([C@@H](C)CO)C[C@H]2C)cc1 | · | -67.1 | -1.2 | · | · | · | ·
C[C@H](CO)N1C[C@H](C)[C@@H](CN(C)C(=O)Nc2ccc(C(F)(F)F)cc2)Oc2c(NC(=O)c3nc4ccccc4s3)cccc2C1=O | 91.5* | -34.9 | -3.7 | 87.6 | 69.8 | 31.7 | 64.0*
